# Test results taken from PubChem BioAssay.
# Active and inactive are the calls of the source. Unless noted, how the calls were made is not given here.
# Columns and labels:
# [1] = resazurin metabolic signal in HepG2 cells – cell-based, resazurin fluorescence, 24 h, PK04 Diversity Set, profiling panel (AID 1172); details: HepG2 viability, higher = more signal
# [2] = budding yeast growth changes without added modifier – OD600, strain BY4716, 24 h, basal condition, primary screen (AID 1173); details: S. cerevisiae BY4716 growth, OD600, 24 h; higher = more signal, called active from +8 up or from −8 down
# [3] = viability profiling in MM1S myeloma cells – cell-based, resazurin fluorescence, basal, 24 h, PK04 Diversity Set, profiling panel (AID 1174); details: higher = more signal, called active from +8 up or from −8 down;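 further: MM1S multiple myeloma cell line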
# [4] = target: Dihydroorotate dehydrogenase (quinone), mitochondrial (Plasmodium falciparum (isolate 3D7)) (UniProt Q08210); assay: inhibition of P. falciparum DHODH – biochemical, C-terminal His tag, absorbance 600 nm, primary screen (AID 1175); details: PfDHODH enzyme, DCIP absorbance 600 nm; higher = more signal, called active from +8 up or from −8 down;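 further: recombinant parasite enzyme with a five histidine tag at its C terminus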
# Sequence of Dihydroorotate dehydrogenase (quinone), mitochondrial (Plasmodium falciparum (isolate 3D7)) (Q08210 whole entry, looked up): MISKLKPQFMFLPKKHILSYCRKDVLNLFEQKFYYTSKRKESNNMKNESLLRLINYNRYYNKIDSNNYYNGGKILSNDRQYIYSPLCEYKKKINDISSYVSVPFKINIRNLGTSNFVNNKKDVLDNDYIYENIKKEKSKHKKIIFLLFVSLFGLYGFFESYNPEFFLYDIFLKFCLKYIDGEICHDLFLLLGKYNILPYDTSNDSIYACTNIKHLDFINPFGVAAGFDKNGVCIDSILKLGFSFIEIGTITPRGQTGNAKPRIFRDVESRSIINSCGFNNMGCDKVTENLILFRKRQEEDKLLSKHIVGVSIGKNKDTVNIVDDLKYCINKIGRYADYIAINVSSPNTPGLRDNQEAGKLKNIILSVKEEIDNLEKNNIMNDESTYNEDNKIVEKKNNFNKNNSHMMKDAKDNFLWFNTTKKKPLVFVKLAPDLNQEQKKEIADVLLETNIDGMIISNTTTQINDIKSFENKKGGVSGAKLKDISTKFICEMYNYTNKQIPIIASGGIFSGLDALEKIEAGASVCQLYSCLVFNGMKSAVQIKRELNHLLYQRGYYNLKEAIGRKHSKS
# [5] = inhibition of PAO1 biofilm formation – strain PAO1, LB-PBS medium, absorbance 600 nm, primary screen (AID 1176); details: P. aeruginosa PAO1 growth/biofilm, A600, 12 h; higher = more signal
# [6] = growth modulation of vineyard yeast isolate – strain RM11-1a, OD600, basal, 24 h, primary screen (AID 1177);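 further: cultures grown under basal conditions with no added stressor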; details: S. cerevisiae RM11-1a growth, OD600, 24 h; higher = more signal, called active from +8 up or from −8 down
# [7] = growth of efflux-deficient E. coli DRC39 – strain DRC39, OD650, 24 h, E. coli filamentation inducers, primary screen (AID 1178);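 further: growth measured as culture turbidity by optical density at 650 nm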; details: E. coli DRC39 acrAB, higher = more signal, called active from +8 up or from −8 down
# [8] = growth of efflux-deficient E. coli DRC39 – strain DRC39, OD650, 48 h, E. coli filamentation inducers, primary screen (AID 1179);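 further: screen aims at cell division blockers that make cells filament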; details: E. coli DRC39 delta-acrAB growth, higher = more signal, called active from +8 up or from −8 down
# [9] = viability profiling in RPMI8226 myeloma cells – cell-based, resazurin fluorescence, basal, 24 h, PK04 Diversity Set, profiling panel (AID 1180); details: higher = more signal;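 further: RPMI8826 multiple myeloma cell line at 5000 cells per well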
# [10] = target: E3 ubiquitin-protein ligase XIAP (Homo sapiens) (UniProt P98170); assay: small molecules binding XIAP protein – biophysical, small-molecule microarray, fluorescence 635 nm, primary screen (AID 1181); details: higher = more signal;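 further: score merges 667 nm emission and signal to noise over triplicate slides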
# Sequence of E3 ubiquitin-protein ligase XIAP (Homo sapiens) (P98170 whole entry, looked up, the tested form may be a part): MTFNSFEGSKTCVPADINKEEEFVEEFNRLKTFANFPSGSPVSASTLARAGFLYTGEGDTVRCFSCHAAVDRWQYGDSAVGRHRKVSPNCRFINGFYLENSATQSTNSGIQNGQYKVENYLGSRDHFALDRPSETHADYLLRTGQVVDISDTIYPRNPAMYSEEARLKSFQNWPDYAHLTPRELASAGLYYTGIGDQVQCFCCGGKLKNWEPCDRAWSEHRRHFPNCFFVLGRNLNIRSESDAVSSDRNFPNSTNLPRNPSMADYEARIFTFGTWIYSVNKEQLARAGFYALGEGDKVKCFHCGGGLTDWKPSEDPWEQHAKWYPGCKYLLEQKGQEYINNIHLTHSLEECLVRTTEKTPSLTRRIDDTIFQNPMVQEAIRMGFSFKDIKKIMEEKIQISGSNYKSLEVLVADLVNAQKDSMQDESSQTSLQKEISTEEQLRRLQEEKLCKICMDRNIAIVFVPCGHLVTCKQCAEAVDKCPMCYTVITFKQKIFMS
# [11] = tested on: XIP peptide (Xip251-270) binding; assay: XIP fragment 251-270 binding compounds – biochemical, small-molecule microarray, fluorescence 635/667 nm, 0.1 µg/mL protein, primary screen (AID 1182); details: fluorescent protein binding, 635 nm, higher = more signal, called active from +8 up or from −8 down
# XIP peptide (Xip251-270) = assay: compounds binding XIP fragment 251-270 – biochemical, small-molecule microarray, fluorescence 635/667 nm, 0.5 µg/mL protein, primary screen (AID 1183); details: fluorescence 635 nm, higher = more signal
# [12] = blood-stage malaria parasite viability loss – strain 3D7, DAPI fluorescence, 100 nL, primary screen (AID 1184);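 further: parasites grown inside human red blood cells in medium with human serum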; details: P. falciparum 3D7 growth, 3 d, higher = more signal
# [13] = target: Homeobox protein Hox-A13 (Mus musculus) (UniProt Q62424); assay: disruptors of Hoxa13 oligonucleotide interaction – biochemical, fluorescence polarization, labeled oligonucleotide, primary screen (AID 1185); details: Hoxa13:DNA binding, 15 min, higher = more signal, called active from +8 up or from −8 down
# Sequence of Homeobox protein Hox-A13 (Mus musculus) (Q62424 whole entry, looked up): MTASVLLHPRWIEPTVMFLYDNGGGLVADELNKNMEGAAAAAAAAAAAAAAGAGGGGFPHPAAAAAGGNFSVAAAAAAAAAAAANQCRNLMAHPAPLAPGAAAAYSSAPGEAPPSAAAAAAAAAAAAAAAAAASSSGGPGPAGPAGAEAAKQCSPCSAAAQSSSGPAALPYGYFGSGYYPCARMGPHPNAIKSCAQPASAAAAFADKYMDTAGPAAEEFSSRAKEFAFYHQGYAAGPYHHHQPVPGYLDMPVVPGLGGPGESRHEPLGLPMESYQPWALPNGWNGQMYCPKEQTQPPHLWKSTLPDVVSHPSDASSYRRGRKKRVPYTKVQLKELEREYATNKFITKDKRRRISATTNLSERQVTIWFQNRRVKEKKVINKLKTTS
# [14] = blockers of DNA damage checkpoint Chk1 activation – imaging, HeLa, hydroxyurea, phospho-Chk1 antibody, percent positive cells, primary screen (AID 1186); details: hydroxyurea-induced phospho-Chk1 immunofluorescence imaging, higher = more signal
# [15] = blockers of DNA damage checkpoint Chk1 activation – imaging, HeLa, hydroxyurea, phospho-Chk1 nuclear intensity, primary screen (AID 1187); details: hydroxyurea-induced phospho-Chk1 immunofluorescence imaging, higher = more signal
Structure (SMILES),z-score [1],z-score [2],z-score [3],composite z-score [4],z-score [5],z-score [6],z-score [7],z-score [8],z-score [9],composite z-score [10],composite z-score [11],composite z-score (XIP peptide (Xip251-270)),z-score [12],z-score [13],z-score [14],z-score [15]
COC(=O)C(CC#Cc1ccc2c(c1)[C@]1(C(=O)N2)[C@H](c2ccccc2OCCO)N2[C@H](c3ccccc3)[C@H](c3ccccc3)OC(=O)[C@H]2[C@@H]1C(=O)NC[C@H](O)c1ccccc1)C(=O)OC,-0.248,1.61 (inactive),-6.75 (inactive),-4.58 (inactive),2.09 (inactive),2.22 (inactive),0.405 (inactive),0.615 (inactive),-6.97,0.279,1.8 (inactive),0.777,-2.22,-1.59 (inactive),-0.124 (inactive),-0.553 (inactive)
COc1cc(OC)c(C(O)C2C=CC3C(=O)N(c4ccccc4)C(=O)C3N2Nc2ccccc2)cc1Br (centres undefined),0.222,-11 (active),-1.14 (inactive),0.593 (inactive),0.475 (inactive),0.378 (inactive),-1.05 (inactive),-0.163 (inactive),-1.52,0.0967,1.02 (inactive),0.577,0.0461,-3.38 (inactive),-0.754 (inactive),-0.747 (inactive)
CCOC(=O)C[C@H]1[C@H](OC(=O)c2ccc(C(=O)c3ccccc3)cc2)[C@@H](NC(=O)Cc2ccc(OC)cc2)c2cc(OCCCO)ccc2N1C(=O)c1ccccc1,0.0566,0.29 (inactive),-0.292 (inactive),-0.517 (inactive),0.325 (inactive),-0.193 (inactive),-0.307 (inactive),-0.215 (inactive),-0.268,0.169,0.922 (inactive),-0.281,-0.133,-1.88 (inactive),0.72 (inactive),0.343 (inactive)
CC1CC/C=C\[C@H]2OC34C=CCN(C(C)C)C(=O)[C@H]3N(CCCCCCO)C(=O)[C@@H]4C2C(=O)O1 (some centres undefined),0.609,-0.815 (inactive),0.794 (inactive),-0.36 (inactive),0.345 (inactive),-0.908 (inactive),1.05 (inactive),0.864 (inactive),2.06,0.0914,0.565 (inactive),0.27,-0.565,-3.74 (inactive),-0.108 (inactive),0.631 (inactive)
COc1cc2c(cc1OC)CN(C(=O)[C@@H]1[C@H]3C(=O)O[C@H](c4ccccc4)[C@H](c4ccccc4)N3[C@H](c3ccc(OCCO)cc3)[C@@]13C(=O)Nc1ccc(C#CC4(O)CCCCCC4)cc13)CC2,0.61,-0.257 (inactive),0.341 (inactive),-1.3 (inactive),4.2 (inactive),2.82 (inactive),0.312 (inactive),0.854 (inactive),-0.221,-0.0382,0.784 (inactive),0.684,-2.06,3.75 (inactive),-0.124 (inactive),0.041 (inactive)
Cn1cccc1C(O)C1C=CC2C(=O)NC(=O)C2N1Nc1ccc(Cl)cc1Cl (centres undefined),-1.75,-3.53 (inactive),-1.86 (inactive),0.121 (inactive),1.69 (inactive),0.441 (inactive),-1.09 (inactive),-1.28 (inactive),-1.98,0.315,0.789 (inactive),0.768,-0.152,-3.92 (inactive),0.702 (inactive),0.532 (inactive)
CC(CO)N1C(=O)[C@@H]2[C@H]3C(=O)OCC=C[C@H]3OC23C=CCN(C(C)(C)C)C(=O)[C@@H]13 (some centres undefined),0.0792,0.0031 (inactive),-0.555 (inactive),-1.08 (inactive),-0.401 (inactive),-0.505 (inactive),-0.554 (inactive),-0.762 (inactive),-0.794,0.252,-0.316 (inactive),0.0576,0.293,-5.22 (inactive),0.0116 (inactive),-0.602 (inactive)
COc1cc2c(cc1OC)CN(C(=O)[C@@H]1[C@H]3C(=O)O[C@H](c4ccccc4)[C@H](c4ccccc4)N3[C@H](c3ccc(OCCO)cc3)[C@@]13C(=O)Nc1ccccc13)CC2,-0.44,1.39 (inactive),-1.54 (inactive),-1.09 (inactive),3.15 (inactive),4.05 (inactive),0.144 (inactive),0.919 (inactive),-0.0976,-0.0763,0.675 (inactive),0.742,-1.77,-8.07 (active),-0.118 (inactive),-0.256 (inactive)
CN1C(=O)C2C=CC(C(O)C#Cc3ccccc3)N(Nc3ccccc3)C2C1=O (centres undefined),-0.264,-1.36 (inactive),-1.06 (inactive),0.164 (inactive),-0.103 (inactive),1.39 (inactive),-0.0835 (inactive),-1.05 (inactive),-0.633,0.394,0.783 (inactive),0.794,-0.351,-4.25 (inactive),-0.0435 (inactive),0.113 (inactive)
